Most compounds without a hit are left out; they make up all but 2.2% or so of the library.
ANO1 activ – activates or potentiates the mouse TMEM16A chloride channel; Q8BHY3; HEK293 TMEM16A/YFP-H148Q/I152L, iodide quench fluorescence; hits give low values; B-score at 10 µM; 340,000 tested, 0.3% active; AID 623877;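 active means fluorescence-ratio B-score plate-corrected deviation score at least 3 library SD below zero, with starting fluorescence score within 5 deviations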;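 further: channel opened by trigger with iodide after compound preincubation; score built on the fluorescence ratio of max minus min over baseline; more negative score means more quench and so TMEM16A activation or potentiation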
CHO-K1 Ca PAM – nonselective activator or artifact in parental CHO-K1 calcium assay; activation, % at 3 µM; 360,000 tested, 0.02% active; ATP EC20, Fluo-8 calcium fluorescence; 0% at ATP EC20, 100% at ATP max; AID 602247;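 active means activation above the run cutoff, the mean activation of all test compounds plus 3 SD, cut at about 40% in these data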;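 further: peak over basal fluorescence ratio in a 140 s read after ATP addition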
CHO-K1 Ca antag – M1 antagonist counterscreen hit in parental CHO-K1 cells. ATP-induced calcium, Fluo-8 fluorescence. 360,000 tested, 0.6% active. inhibition, % at 3 µM;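 active means inhibition above a per-plate cutoff, the plate's mean sample inhibition plus 3 SD, cut at about 24% in these data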;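 further: 0% = DMSO plus EC80 ATP and 100% = DMSO alone without ATP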
CHO-K1 Ca ag – nonselective activator or artifact in parental CHO-K1 cells; Fluo-8 calcium fluorescence; scaled to maximal ATP response, vehicle zero; activation, % at 3 µM; 360,000 tested, 0.48% active; AID 602248; in the data active means activation above about 15%;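 further: untransfected CHO-K1 host cells lacking M1 receptor as counterscreen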
NTR1 agonist – agonists of human neurotensin receptor NTR1; P30989; NTR1-U2OS beta-arrestin-GFP spot imaging, agonist mode; activation, % at 20 µM; 330,000 tested, 0.17% active; AID 493036;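 active means activation at or above 40% of the spot to cytoplasm intensity ratio, with at least 20 cells analyzed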;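 further: 0% = DMSO without peptide and 100% = 100 nM NTR1 peptide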
Target sequence (P30989 whole entry, looked up): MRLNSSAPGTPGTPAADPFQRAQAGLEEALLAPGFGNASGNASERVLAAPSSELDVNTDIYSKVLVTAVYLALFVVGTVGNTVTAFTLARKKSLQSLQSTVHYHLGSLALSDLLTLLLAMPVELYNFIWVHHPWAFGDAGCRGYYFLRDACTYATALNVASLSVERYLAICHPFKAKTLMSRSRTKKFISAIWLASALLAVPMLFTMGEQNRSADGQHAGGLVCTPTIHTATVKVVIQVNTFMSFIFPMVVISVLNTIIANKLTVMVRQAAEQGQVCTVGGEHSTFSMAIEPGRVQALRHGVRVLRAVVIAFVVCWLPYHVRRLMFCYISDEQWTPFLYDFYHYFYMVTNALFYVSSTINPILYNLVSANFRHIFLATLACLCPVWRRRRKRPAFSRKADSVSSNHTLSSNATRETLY
TMEM16A inh – inhibitors of mouse TMEM16A calcium-activated chloride channel. Q8BHY3. normalized B-score (activity score, 25-100; higher = stronger inhibition) at 10 µM. AID 588511. HEK293 TMEM16A/YFP iodide influx fluorescence, ionomycin. 310,000 tested, 1.2% active;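 active means ratio plate-corrected score three or more library SD toward inhibition, starting fluorescence score within five deviations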;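 further: score derived from kinetic fluorescence span divided by baseline fluorescence per well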
Numbers without * were called inactive; i = inactive; . = not tested or not shown.

SMILES	ANO1 activ	CHO-K1 Ca PAM	CHO-K1 Ca antag	CHO-K1 Ca ag	NTR1 agonist	TMEM16A inh
C=CCC1(CC=C)CCCN1C(=O)c1cc(COc2cncc(Cl)c2)on1	i	1.0	21.8	10.3	3.6	25*
O=C1ON=C(c2ccccc2)/C1=C/c1ccc(O)c(O)c1	i	-8.6	-4.1	0.3	27.7	i
CCOC(=O)C(C(=O)NCc1ccc(F)cc1)c1ncc(C(F)(F)F)cc1Cl (stereo unspecified)	i	7.8	-3.7	-0.2	0.4	i
CCC(=O)Nc1nnc(SCCOC)s1	i	-7.1	11.6	-0.1	-0.7	25*
CC(Cl)=CCn1c(NCCc2ccccc2)nc2c1c(=O)n(C)c(=O)n2C	.	-13.2	23.7	-0.1	.	.
CC1C=CCC2C(=O)N(c3cccc(C(=O)Nc4ccc(Br)cc4)c3)C(=O)C12 (stereo unspecified)	i	10.1	-7.3	6.3	1.6	25*
CC(C)=CCc1c(O)cc2c(=O)c3ccc(O)cc3oc2c1O	-7.03*	11.1	-4.5	1.2	14.0	i
O=S1(=O)C[C@@H](N2CCN(CC3CC3)CC2)[C@H](COCc2ccccc2)N1	.	13.6	7.5	0.9	.	.
C=CCn1c(SCC(=O)NCc2ccc3c(c2)OCO3)nc2scc(-c3ccc(F)cc3)c2c1=O	i	12.1	4.2	0.1	5.6	i
O=C(/C=C/c1ccc(Cl)c([N+](=O)[O-])c1)Nc1cccc(NC(=O)c2ccco2)c1	i	-13.8	28.0*	6.8	16.4	i
CC[C@H](C)/C=C/C1=CC2=C(Cl)C(=O)[C@@]3(C)OC(=O)C(C(=O)[C@H](C)[C@@H](C)O)=C3C2=CO1	i	15.4	-12.2	0.4	-1.1	25*
O=C(CSc1nnc(Cc2cc(=O)[nH]c(=O)[nH]2)n1-c1ccccc1)N1CCCC1	i	2.5	-1.6	0.3	-1.9	i
COc1ccc(CCNCC(O)COc2cccc(Br)c2)cc1 (stereo unspecified)	i	5.0	0.6	0.8	0.1	i
COc1ccccc1OCC(=O)NCC(c1cccs1)N1CCOCC1 (stereo unspecified)	i	0.7	-0.8	1.9	0.3	i
COc1ccccc1CNC(=O)CSCc1cnn(-c2ccccc2)c1-n1cccc1	i	8.7	-1.4	2.1	1.0	i
Cc1ccc(S(=O)(=O)NC(=O)C2(C)CCN2C(=O)C2CCCCC2)nc1 (stereo unspecified)	.	-5.6	28.2*	-0.6	.	.
CC(C)NS(=O)(=O)c1ccc(CCC(=O)N2CCC(C(N)=O)CC2)cc1	i	-7.5	1.7	-0.4	0.2	i
O=C(c1cc(C2CC2)nc2ccc(Br)cc12)N1N=C(C(F)F)CC1(O)C(F)F (stereo unspecified)	i	17.6	13.6	3.5	20.2	100*
C#CCOCCOCCOCCNc1nc(N2CCN(C(=O)CCCCCCCCCCNC(=O)Cn3cc(CCCCCN)nn3)CC2)nc(N2CCN(C(=O)CCCCCCCCCCNC(=O)[C@H]([C@@H](C)CC)n3cc(CCCCN=C(N)N)nn3)CC2)n1	-20.8*	-21.0	17.7	-0.7	5.3	i
Cc1nn(-c2ccc(C(=O)N3CCN(S(=O)(=O)c4ccccc4C(F)(F)F)CC3)cc2)c(C)c1Cl	-5.77*	4.7	8.0	-0.5	3.4	.
Cc1ccc(C)c(OCCC(=O)NCCc2ccc(S(N)(=O)=O)cc2)c1	i	-20.2	-0.4	0.1	-1.3	i
Fc1cccc(Cc2c(-c3ccccc3)nc3c4ccccc4ccn23)c1	.	-2.8	8.2	0.2	.	.
O=C1CCCN2N=C(SCC(=O)Nc3cccc(Cl)c3)SC2=N1	i	-1.1	1.0	16.1*	-0.7	i
CCOC(=O)c1cc(CC)sc1NC(=O)c1cc(OC)c(OC)c(OC)c1	i	-9.6	31.9*	0.0	8.3	i
CCC1Oc2ccccc2N(CC(=O)N2CC(C)CC(C)C2)C1=O (stereo unspecified)	.	-16.0	20.6	-0.7	.	.
O=C1c2ccccc2C(=O)N1CN(C(=O)c1ccccc1)c1ccc(O)cc1	i	5.7	12.4	22.3*	-0.8	i
CCCCN1C(=O)C(CC(=O)NC2CCCCC2)CC(C(=O)N(CC)CC)=C1C (stereo unspecified)	.	8.1	0.4	-0.1	.	.
Cc1cc(Oc2ccccc2)nc(NCc2ccccc2)n1	i	-2.1	37.8*	1.1	2.5	i
CCOC(=O)C1(C)CCCN(C(=O)c2cccc3ccccc23)C1 (stereo unspecified)	.	-16.8	18.0	0.1	.	.
O=[N+]([O-])c1cc2c(c([N+](=O)[O-])c1)Nc1ccccc1O2	.	0.1	11.7	16.8*	.	.
